Consider seven compounds from PubChem BioAssay (Tox21).

Assay [1] in a line: qHTS assay to identify small molecule agonists of the estrogen receptor alpha (ER-alpha) signaling pathway in the presence of an antagonist - cell viability counter screen (AID 1259386).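 Further: cells exposed to compounds for 22 h at 37 °C before the viability read; nearly all actives have a fitted effect of over 30% in size.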 Further: potency means the concentration at half of the fitted maximal effect. The method in brief:
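Cells are starved of estrogens for 5 days in charcoal-stripped serum, seeded for 24hr and co-treated with ICI-182,780 (10.0nM final) and test compounds. After 22hr at 37C, viability is read as CellTiter-Fluor fluorescence.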
On the technique in general: Quantitative high-throughput screening tests each substance at several concentrations.

The target of assay [2] is Progesterone receptor (Homo sapiens) (UniProt P06401). As to the kind of experiment: qHTS assay to identify small molecule agonists of the progesterone receptor (PR) signaling pathway (AID 1346784; calls by dose curve; further: nearly all actives have a fitted effect of over 30% in size). In a few lines: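 Using charcoal-stripped serum (2%) to limit endogenous steroids, PR-UAS-bla HEK 293T cells received compounds for 16 hr at 37C after 6 hr plating; beta-lactamase FRET fluorescence was recorded following 2 hr substrate loading at room temperature.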

For assay [3] the target is unchanged. The assay can be described thus: qHTS assay to identify small molecule antagonists of the progesterone receptor (PR) signaling pathway (AID 1346795; active means well fitted inhibition curve with a large enough effect in the signal ratio in the repeat runs, not every such curve was filed as active; the % refers to the signal ratio; further: potency means the concentration at half of the fitted maximal effect). The method in brief:
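Inhibition of R5020-induced (1 nM final) beta-lactamase reporter signal in PR-UAS-bla HEK293T cells was scored by FRET fluorescence after overnight (16 hr) compound treatment.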

Assay [4] in a line: qHTS assay to identify small molecule antagonists of the progesterone receptor (PR) signaling pathway - cell viability counter screen (AID 1346798). Further: series mostly up to about 92 µM; nearly all actives have a fitted effect of over 50% in size. The method in brief:
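ATP content as viability readout: CellTiter-Glo luminescence, 30 min room temperature, in PR-UAS-bla HEK293T cells after 16 hr compound/R5020 treatment at 37C and 5% CO2.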

Assay [5] can be described thus: qHTS assay to identify small molecule agonists of the progesterone receptor (PR) signaling pathway - cell viability counter screen (AID 1346799; calls by dose curve; further: nearly all actives have a fitted effect of over 45% in size). The method in brief: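 Cytotoxicity in PR-bla HEK293T cells: 16 h compound, 37C; CellTiter-Glo added post-FRET read; luminescence after 30 min RT.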
Assay [6] in a line: qHTS assay to identify small molecule antagonists of the TGF-beta/Smad signaling pathway - cell viability counter screen (AID 1346824). Further: nearly all actives have a fitted effect of over 50% in size. The method in brief: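 Cytotoxicity counter-screen run in the same wells as the beta-lactamase Smad reporter read: CellTiter-Glo luminescence after 30 min at room temperature. HEK 293T SBE-bla cells had 5 hr compound exposure at 37 C with TGF-beta1 (0.25 ng/mL stock).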

The nature of assay [7]: qHTS assay to identify small molecule agonists of the TGF-beta/Smad signaling pathway - cell viability counter screen (AID 1346829). Further: top concentration of the series differs between compounds; nearly all actives have a fitted effect of over 45% in size. In a few lines:
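Compound-treated SBE-bla HEK 293T cells (5 hr, 37 C) were assessed for viability with CellTiter-Glo in parallel with the reporter read.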

Assay [8] is described as follows: qHTS assay to identify small molecule agonists of the TGF-beta/Smad signaling pathway (AID 1346859; active means well fitted activation curve with a large enough effect in the signal ratio in the repeat runs, not every such curve was filed as active; the % refers to the signal ratio; further: series mostly up to about 77 µM). In a few lines: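 Stable Smad binding element-beta-lactamase HEK 293T cells; 5 hr compound exposure at 37 C under 5% CO2; 2 hr room-temperature substrate step; fluorescence excited at 405 nm, collected at 460 nm and 530 nm.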
In assay [9] the target is Thyrotropin-releasing hormone receptor (Homo sapiens) (UniProt P34981). The assay can be described thus: qHTS assay to identify small molecule antagonists of the thyrotropin-releasing hormone receptor (TRHR) signaling pathway (AID 1346877; active means well fitted inhibition curve with a large enough effect in the repeat runs, not every such curve was filed as active; further: series mostly up to about 51 µM). In a few lines:
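Cells (TRHR-HEK293) are plated and kept 18 h at 37 °C/5% CO2. A calcium-sensitive dye is added for 2 h, compound follows for 5 min at room temperature, and TRH is then given at 1 nM final.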

Assay [10] shares this target. As to the kind of experiment: qHTS assay to identify small molecule agonists of the thyrotropin-releasing hormone receptor (TRHR) signaling pathway (AID 1346891; calls by dose curve;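 further: HEK293 cells expressing TRHR with calcium dye readout; series mostly up to about 58 µM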). The method in brief:
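In 1536-format, 1500 TRHR-Hek293 cells per well grew 18 h, took up calcium dye for 2 h at 37 °C, received compound, and were read kinetically; 15-point titrations, triplicates.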

Assay [11] in a line: Human pregnane X receptor (PXR) small molecule agonists, qHTS cell viability counter screen (AID 1346977). Further: nearly all actives have a fitted effect of over 50% in size. Further: potency means the concentration at half of the fitted maximal effect. In a few lines: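 Readout is CellTiter-Fluor fluorescence from PXR-Luc HepG2 cells. Plated cells rested 5hr, then were treated with compounds for 24hr at 37C and 5% CO2, with reagent present during the last hour.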
Assay [12] is described as follows: Caspase-3/7 induction in HepG2 cells by small molecules, qHTS assay (AID 1346978). Further: nearly all actives have a fitted effect of over 15% in size. In a few lines: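 Caspase-3/7 induction was measured by Caspase-Glo 3/7 luminescence (30 min, room temperature) after a 17 hr compound exposure of wild-type HepG2 cells seeded at 2,000 per well and pre-incubated 5 hr.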
Assay [13] can be described thus: Caspase-3/7 induction in CHO-K1 cells by small molecules, qHTS assay (AID 1346980). Further: nearly all actives have a fitted effect of over 15% in size. The method in brief: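 Luminescent Caspase-Glo 3/7 read (30min, room temperature) quantified apoptosis induction. Cells were wild-type CHO-K1, treated with compound for 17hr at 37 C and 5% CO2.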
The nature of assay [14]: Caspase-3/7 induction in HepG2 cells by small molecules, qHTS cell viability counter screen (AID 1346981). Further: nearly all actives have a fitted effect of over 30% in size. Further: potency means the concentration at half of the fitted maximal effect. The method in brief: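 Steps: seed 2,000 HepG2 cells per well; incubate 5 hr at 37 C; pin-add compounds in DMSO; incubate 16 hr; add CellTiter-Fluor; after 1 hr at 37 C and 5% CO2, read fluorescence.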
Assay [15] addresses Nuclear receptor subfamily 1 group I member 2 (Homo sapiens) (UniProt O75469). The assay can be described thus: Human pregnane X receptor (PXR) small molecule agonists, qHTS assay (AID 1346982). Further: nearly all actives have a fitted effect of over 35% in size. The method in brief: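 Agonist mode qHTS: PXR-Luc HepG2 cells plated 5 hr before DMSO-dissolved compounds were pinned in, cultured 24 hr at 37 C, 5% CO2; ONE-Glo luminescence readout.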

Assay [16] concerns the target Cytochrome P450 2D6 (Homo sapiens) (UniProt P10635). As to the kind of experiment: Cytochrome P450 Family 2 Subfamily D Member 6 (CYP2D6) small molecule antagonists: luciferase reporter qHTS assay (AID 1671196). Further: nearly all actives have a fitted effect of over 50% in size. Further: potency means the concentration at half of the fitted maximal effect. In a few lines:
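P450-Glo format: CYP2D6 converts a proluciferin substrate to luciferin in an NADPH-driven reaction lasting 1 h at room temperature. Light output, proportional to CYP2D6 activity, reflects interference by test chemicals.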
(In general: A reporter such as luciferase makes a cellular process visible.)

The nature of assay [17]: Caspase-3/7 induction in CHO-K1 cells by small molecules, qHTS cell viability counter screen (AID 1346979). Further: nearly all actives have a fitted effect of over 35% in size. Further: potency means the concentration at half of the fitted maximal effect. The method in brief:
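To flag cytotoxic compounds, treated CHO-K1 wild-type cells were given CellTiter-Fluor at 16hr and read fluorescently after 1hr at 37C; the caspase-3/7 luminescence was measured in these same wells.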

Assay [18] has as its target Nuclear receptor subfamily 1 group I member 2 (Rattus norvegicus) (UniProt Q9R1A7). The assay can be described thus: Rat pregnane X receptor (rPXR) activation by small molecules, qHTS assay (AID 1346983). Further: nearly all actives have a fitted effect of over 20% in size. The following applies: rPXR luciferase reporter cells, One-Glo luminescence, 24 h; max activation: active compounds read high. In a few lines:
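Luminescent readout (One-Glo luciferase, 30 min room temperature) followed 24 hr compound treatment at 37 C of rPXR cells plated 2,000 per well and preincubated 5hr; qHTS format with compounds delivered in DMSO.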

Assay [19] deals with Nuclear receptor subfamily 1 group I member 2 (Homo sapiens) (UniProt O75469). As to the kind of experiment: CYP3A4 induction through human pregnane X receptor (PXR) by small molecules, qHTS assay (AID 1346984). Further: nearly all actives have a fitted effect of over 40% in size. In a few lines: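 Steps: seed DPX-2 cells, 5 hr at 37C; pin-transfer compounds; 24 hr at 37C; add Luciferin-IPA (3uM final), 3 hr at 37C; add One-Glo, 30 min RT; read luminescence.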

For assay [20] the target is unchanged. As to the kind of experiment: Human pregnane X receptor (PXR) activation by small molecules, qHTS assay (AID 1346985). Further: nearly all actives have a fitted effect of over 40% in size. In a few lines:
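DPX-2 cells (HepG2 co-transfected with a PXR response element and a CYP3A4-promoter luciferase construct) were seeded at 2,000 per well, rested 5 hr at 37C, then exposed to DMSO-dissolved compounds for 24 hr. Activation was read as luciferase luminescence.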

The structures appear in SMILES notation. A number with no mark means an inactive call. Records with an inconclusive call do not appear. Calls of active or inactive are those of the source. Unless noted, the call rests on the fitted dose curve; in most records, active means well fitted curve in the direction sought with a large enough effect in the repeat runs; inconclusive means weak or mixed curves; inactive means no such curve, though single readings can be large; an effect the other way counts as inactive or inconclusive.
On the % scale 0 is the no-effect control and ±100 the full control effect.

Chain of Nuclear receptor subfamily 1 group I member 2 (Homo sapiens) (O75469 whole entry, looked up): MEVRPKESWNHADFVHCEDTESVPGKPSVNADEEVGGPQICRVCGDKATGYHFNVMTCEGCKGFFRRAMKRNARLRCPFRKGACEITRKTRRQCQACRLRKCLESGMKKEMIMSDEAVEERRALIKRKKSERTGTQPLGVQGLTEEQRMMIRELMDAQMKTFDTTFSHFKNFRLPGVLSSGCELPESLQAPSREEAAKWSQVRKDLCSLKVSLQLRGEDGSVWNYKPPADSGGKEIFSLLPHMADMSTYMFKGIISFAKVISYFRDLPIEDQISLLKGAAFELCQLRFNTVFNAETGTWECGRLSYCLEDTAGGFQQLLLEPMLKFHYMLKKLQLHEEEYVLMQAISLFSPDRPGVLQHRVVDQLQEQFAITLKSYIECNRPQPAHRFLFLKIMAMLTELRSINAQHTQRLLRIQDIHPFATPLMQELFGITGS
Chain of Progesterone receptor (Homo sapiens) (P06401 whole entry, looked up): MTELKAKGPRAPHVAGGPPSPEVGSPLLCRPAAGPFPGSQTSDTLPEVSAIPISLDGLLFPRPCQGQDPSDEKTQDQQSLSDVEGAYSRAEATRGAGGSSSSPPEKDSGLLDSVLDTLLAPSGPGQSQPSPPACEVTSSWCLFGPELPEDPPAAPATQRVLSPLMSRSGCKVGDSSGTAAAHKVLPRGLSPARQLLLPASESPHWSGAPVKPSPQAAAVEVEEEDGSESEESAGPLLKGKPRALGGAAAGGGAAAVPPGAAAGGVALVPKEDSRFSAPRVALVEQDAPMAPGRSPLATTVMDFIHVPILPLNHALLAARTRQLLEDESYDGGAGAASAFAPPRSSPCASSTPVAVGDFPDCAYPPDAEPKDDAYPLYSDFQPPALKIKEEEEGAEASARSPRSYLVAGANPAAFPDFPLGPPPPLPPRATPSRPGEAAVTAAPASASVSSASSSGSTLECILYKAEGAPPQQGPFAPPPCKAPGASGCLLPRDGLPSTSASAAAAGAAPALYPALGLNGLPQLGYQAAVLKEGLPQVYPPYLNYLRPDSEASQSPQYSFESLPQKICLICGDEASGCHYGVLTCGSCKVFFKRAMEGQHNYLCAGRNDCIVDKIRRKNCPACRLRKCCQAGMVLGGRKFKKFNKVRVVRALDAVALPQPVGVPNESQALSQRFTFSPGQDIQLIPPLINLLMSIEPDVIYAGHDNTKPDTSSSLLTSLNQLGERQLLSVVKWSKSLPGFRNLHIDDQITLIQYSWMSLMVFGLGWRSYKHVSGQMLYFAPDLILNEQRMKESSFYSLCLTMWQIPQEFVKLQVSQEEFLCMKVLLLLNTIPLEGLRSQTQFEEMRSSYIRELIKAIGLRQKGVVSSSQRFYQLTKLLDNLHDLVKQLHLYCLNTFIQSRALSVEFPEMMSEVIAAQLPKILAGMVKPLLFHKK
Chain of Cytochrome P450 2D6 (Homo sapiens) (P10635 whole entry, looked up): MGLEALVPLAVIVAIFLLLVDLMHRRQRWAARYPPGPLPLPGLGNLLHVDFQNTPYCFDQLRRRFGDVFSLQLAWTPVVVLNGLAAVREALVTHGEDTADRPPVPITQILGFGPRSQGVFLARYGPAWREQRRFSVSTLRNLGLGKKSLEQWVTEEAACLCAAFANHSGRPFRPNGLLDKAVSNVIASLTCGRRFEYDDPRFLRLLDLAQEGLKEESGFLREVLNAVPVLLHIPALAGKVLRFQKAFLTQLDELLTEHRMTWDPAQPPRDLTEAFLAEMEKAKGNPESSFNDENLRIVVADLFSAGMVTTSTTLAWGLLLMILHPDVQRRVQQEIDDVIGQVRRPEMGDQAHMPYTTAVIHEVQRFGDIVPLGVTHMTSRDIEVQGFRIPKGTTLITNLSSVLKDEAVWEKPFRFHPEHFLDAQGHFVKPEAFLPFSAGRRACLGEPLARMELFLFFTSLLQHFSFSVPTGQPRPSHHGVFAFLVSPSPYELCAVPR
Chain of Thyrotropin-releasing hormone receptor (Homo sapiens) (P34981 whole entry, looked up): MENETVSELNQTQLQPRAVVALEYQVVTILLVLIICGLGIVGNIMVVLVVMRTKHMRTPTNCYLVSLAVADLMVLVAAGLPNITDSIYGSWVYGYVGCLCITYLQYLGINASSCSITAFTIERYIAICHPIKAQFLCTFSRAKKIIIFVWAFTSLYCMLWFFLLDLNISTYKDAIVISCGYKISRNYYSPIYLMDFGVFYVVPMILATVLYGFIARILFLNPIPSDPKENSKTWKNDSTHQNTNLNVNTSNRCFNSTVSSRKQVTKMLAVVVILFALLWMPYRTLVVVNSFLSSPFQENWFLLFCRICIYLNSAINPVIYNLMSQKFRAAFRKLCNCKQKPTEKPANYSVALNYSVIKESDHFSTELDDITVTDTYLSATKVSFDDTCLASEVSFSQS
Chain of Nuclear receptor subfamily 1 group I member 2 (Rattus norvegicus) (Q9R1A7 whole entry, looked up): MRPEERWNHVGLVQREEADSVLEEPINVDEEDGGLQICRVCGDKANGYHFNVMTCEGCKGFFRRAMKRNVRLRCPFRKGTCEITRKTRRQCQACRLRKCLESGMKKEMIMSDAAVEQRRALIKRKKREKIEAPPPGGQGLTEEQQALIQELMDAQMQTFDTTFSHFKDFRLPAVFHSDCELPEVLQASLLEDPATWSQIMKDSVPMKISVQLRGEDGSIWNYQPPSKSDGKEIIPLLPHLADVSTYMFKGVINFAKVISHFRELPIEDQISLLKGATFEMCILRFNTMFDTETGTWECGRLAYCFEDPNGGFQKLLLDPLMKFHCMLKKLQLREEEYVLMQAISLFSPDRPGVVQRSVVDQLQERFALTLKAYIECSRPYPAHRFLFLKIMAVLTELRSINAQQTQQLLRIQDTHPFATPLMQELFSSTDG

On to `Nc1cnn([C@@H]2O[C@H](CO)[C@@H](O)[C@H]2O)c(=O)n1`, for which the Potency result in [1], in assay [4], in assay [5], in assay [6], in assay [7] and in assay [10] was “inactive” throughout. Besides, the Potency entry in [11], in assay [13], in assay [14], in assay [15] and in assay [16] was “inactive” throughout. For the same compound, the compound was called inactive in assay [2], in assay [8], in assay [9] and in assay [12]. For the same compound, in assay [3], the Potency was 19.4 µM (active).
Consider `CC(=O)/C=C/C1C(C)=CCCC1(C)C` (stereo unspecified), for which the Potency entry in assay [1], in assay [3], in assay [4], in [5], in [6] and in assay [7] was “inactive” in each case. The Potency result in assay [10], in assay [11], in assay [17], in assay [13], in [14] and in [15] was “inactive” each time. Also, the Potency entry in assay [16] was “inactive”. For the same compound, the outcome in assay [2], in assay [8], in [9] and in assay [12] was inactive.
Regarding `CC(C)(C)c1ccc(S)cc1`, the Potency result in [1], in assay [3], in assay [4], in [5], in assay [6] and in [7] was “inactive” throughout. Moreover, the Potency entry in assay [10], in [11], in assay [17], in assay [13], in assay [14] and in assay [15] was “inactive” each time. Also, the Potency result in [16] was “inactive”. For the same compound, the outcome in assay [2], in assay [8], in [9] and in assay [12] was inactive.
Consider `C=Cc1c(C)c2cc3[nH]c(cc4nc(cc5nc(cc1[nH]2)C(C)=C5CCC(=O)O)C(CCC(=O)O)=C4C)c(C)c3C=C`, for which the Potency in assay [1] was 26.6 µM (active); in assay [11], 15 µM (active); in [17], 21.1 µM (active); in [14], 13.3 µM (active). Further, the compound was called inactive in assay [2], in assay [8], in assay [9] and in [12]. Also, the Potency entry in assay [3], in assay [4], in assay [5], in assay [6], in assay [7] and in assay [10] was “inactive” in each case. Moreover, the Potency entry in assay [13], in [15], in assay [19] and in assay [20] was “inactive” in each case. For the same compound, the max activation in assay [18] was -1.27%.
With `O=C(O)C1CCC(C(=O)O)CC1` (stereo unspecified), the Potency result in assay [1], in assay [3], in assay [4], in [5], in assay [6] and in [7] was “inactive” each time. Besides, the Potency result in [10], in [11], in assay [17], in assay [13], in [14] and in assay [15] was “inactive” throughout. Moreover, the result in [2], in assay [8], in assay [9] and in assay [12] was inactive.
Turning to `CNS(=O)(=O)Cc1ccc2[nH]cc(CCN(C)C)c2c1`, the Potency result in assay [1], in [3], in assay [4], in [5], in [6] and in assay [7] was “inactive” throughout. Moreover, the Potency entry in [10], in [11], in assay [17], in assay [13], in assay [14] and in assay [15] was “inactive” each time. Besides, the Potency result in [19] and in [20] was “inactive” in each case. Besides, the call in assay [2], in assay [8], in assay [9] and in [12] was inactive. Besides, the max activation in [18] is -4.94%. Further, the Potency in assay [16] was 24.5 µM (active).
Take `N#CCc1cccc(C(F)(F)F)c1`: the Potency entry in assay [1], in assay [3], in assay [4], in [5], in assay [6] and in assay [7] was “inactive” in each case. Besides, the Potency entry in [10], in assay [11], in assay [17], in [13], in assay [14] and in assay [15] was “inactive” each time. Also, the Potency result in [16] was “inactive”. Besides, the call in [2], in [8] and in assay [9] was inactive.
